The list is not random: actives were taken first. Their share in the collection is about 2.2%.
SMARCA2 act: increases SMARCA2 function in MMTV reporter cells. hit rate 1% among 370,000. activation, % at 9.1 µM. MG213 cells, MMTV-luciferase reporter, dexamethasone, overnight. AID 652017; in the data active = activation above about 7.8%
GAA850 FXN act: activators of GAA850 frataxin (FXN) promoter; HEK293 lucGAA850 FXN promoter luciferase reporter, 24 h; percent of 10 µM SAHA response; hit rate 0.56% among 360,000; activation, % at 6 µM; AID 540364;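 active = activation above the average of all compounds screened plus 3 SD, cutoff fixed separately per campaign, cut at about 7.5% in these data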
Hsp70 act: transcriptional activators of Hsp70; HeLa Hsp70 promoter luciferase reporter, luminescence; scaled: vehicle 0, proteasome-inhibitor control 100%; activation, % at 10 µM; hit rate 0.04% among 200,000;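 active = activation above the mean across all tested compounds plus 3 SD, cutoff set per campaign, cut at about 5.5% in these data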
GalR3 antagonist: antagonists of human GalR3. O60755. HEK293 GalR3-CNG cAMP membrane potential fluorescence; galR3 body fused to GalR1 C-terminus. inhibition, % at 3 µM. hit rate 0.44% among 360,000;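 active = inhibition above the screen-wide average plus 3 SD, cut at about 13% in these data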;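 also: forskolin and galanin both at EC90 stimulate the cells; cAMP rise reported by CNG channel membrane potential dye signal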
Target sequence (O60755 1-299 limits assumed): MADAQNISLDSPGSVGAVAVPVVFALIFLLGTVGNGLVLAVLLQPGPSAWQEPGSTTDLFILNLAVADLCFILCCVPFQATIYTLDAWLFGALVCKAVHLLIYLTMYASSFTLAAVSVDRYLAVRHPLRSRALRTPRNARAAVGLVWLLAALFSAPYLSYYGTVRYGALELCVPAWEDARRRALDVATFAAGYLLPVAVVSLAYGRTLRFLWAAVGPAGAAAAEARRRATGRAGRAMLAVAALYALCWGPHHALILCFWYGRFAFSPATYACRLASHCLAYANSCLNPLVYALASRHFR
HIF activator: HIF pathway transcriptional activation. hit rate 0.32% among 300,000. U2OS HRE-luciferase reporter, luminescence; normalized: DMSO 0%, desferrioxamine 100%. AID 1910. activation, % at 7.5 µM (by protocol);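 active = mean activation of at least 10% of the iron chelator positive control signal, with at least half of replicates also reaching 10%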
SMARCA2 conf: confirmation of SMARCA2 (BRM) function activators; AID 652260; activation, % at 9.1 µM; shares compounds with SMARCA2 act; MG213 cells, MMTV-luciferase with dexamethasone, luminescence, overnight; MG213 cells expressing E1A, Rb sequestered; DMSO wells 0%, reference activator 100%; hit rate 30% among 3,500;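 active = activation above its plate's cutoff, the mean activation of tested wells plus 3 SD, cut at about 7.9% in these data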
GAL4-VP16 Luc: activates GAL4-VP16 luciferase, flagging SMARCA2 activator hits. shares compounds with SMARCA2 act. hit rate 41% among 3,500. activation, % at 9.1 µM. AID 686939. HEK293 GAL4-VP16 pG5luc reporter, luciferase luminescence; scaled: DMSO wells 0%, SAHA wells 100%;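 active = activation above the solvent-only control well mean plus 3 SD, averaged across control plates, cut at about 5.2% in these data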
Hits are given with their value; . = inactive; / = not tested or not shown.

SMILES | SMARCA2 act | GAA850 FXN act | Hsp70 act | GalR3 antagonist | HIF activator | SMARCA2 conf | GAL4-VP16 Luc
NNC(=O)c1ccc(Cn2cc(Br)cn2)o1 | 8.1 | . | / | . | . | . | .
O=C(Oc1ccc2ccccc2c1Cl)N1CCCCCC1 | 9.3 | . | . | . | . | . | 23.6
NC(=S)NN=Cc1nccc2c(N)cccc12 | 8.3 | . | / | . | / | . | .
Cc1ccc2c(c1)cc(CN(Cc1ccco1)C(=O)N1CCOCC1)c1nnnn12 | 8.6 | . | . | . | . | 12 | .
COc1ccc(-c2cnnn2-c2ccc(NC(=O)/C=C/c3ccc(OC)c(OC)c3)cc2)cc1 | . | . | . | . | . | / | /
CCn1c2ccccc2c2cc(C=NNC(=O)CSc3nc4ccccc4c(=O)n3-c3ccccc3)ccc21 | . | / | / | / | / | / | /
Cc1cc(CN2CCCC(C(=O)Nc3ccc(-c4nc5ccccc5[nH]4)cc3)C2)n[nH]1 (stereo not given) | 10.0 | . | / | . | . | . | 5.5
CC(C)Cc1cc(C(=O)NCc2cccs2)no1 | 12.8 | . | . | / | . | . | 14.4
CC(C)OCCCNC1=C(Cl)C(=O)c2ccccc2C1=O | 9.4 | . | / | . | . | . | .
Cc1cc(C(F)(F)F)n(-c2nc(C(=O)O)cs2)n1 | . | . | . | . | . | / | /
Cn1nc(NC(=O)C(F)(F)F)c2ncc(-c3ccc(Cl)cc3)nc21 | . | . | / | . | . | / | /
COc1ccc(CC(=O)NNC(=O)c2ccccc2)cc1OC | . | . | / | . | / | / | /
Cc1cc(C(=O)NCCC2=CCCCC2)c(C)o1 | 11.1 | . | . | . | . | 19.5 | 11.8
CN(CC(=O)Nc1ccccc1Cl)C(=O)COC(=O)c1nc(Cl)c(Cl)c(Cl)c1Cl | 21.8 | . | / | . | . | 8.2 | .
O=C(NCC1COCCO1)C1CCN(S(=O)(=O)c2ccc(Br)s2)CC1 (stereo not given) | . | / | / | / | / | / | /
CCOc1ccc(-c2nc(-c3cccnc3)no2)cc1 | 9.3 | . | . | . | . | . | 13
Cc1cc(=O)oc2cc(OCCc3ccccc3)ccc12 | 8.6 | . | / | . | . | 8.7 | 20.5
CCc1nnc(NS(=O)(=O)c2ccc(N3C(=O)c4ccccc4C3=O)cc2)s1 | 11 | . | . | . | . | . | .
Cc1ccc(Cn2nnnc2CN2CCC(O)(c3ccc(F)cc3)CC2)cc1 | 10.6 | . | . | . | . | . | .
COc1ccc(C(=O)Nc2nnc(SCC(=O)NC3CC3)s2)cc1 | 8.2 | . | / | . | . | . | 12.7
O=C(Nc1ccc([N+](=O)[O-])cc1)N1CCc2ccccc2C1 | . | . | / | . | . | / | /
CCn1cc(CN2CCCC(C(=O)Nc3ccc(-c4nc5ccccc5[nH]4)cc3)C2)c(C)n1 (stereo not given) | . | . | / | . | . | / | /
FC(F)(F)Oc1cccc(Cn2ccc3ccc(-c4ccc5ccn(Cc6ccccc6)c5c4)cc32)c1 | . | / | / | / | / | / | /
COc1ccc2[nH]c(C)c(CCN3C(=O)C4CC=CCC4C3=O)c2c1 (stereo not given) | 9.1 | . | . | . | . | . | .
O=C(OC1CCOC1=O)c1ccc2ncsc2c1 (stereo not given) | 11.7 | . | . | . | . | . | .
SMILES | SMARCA2 act | GAA850 FXN act | Hsp70 act | GalR3 antagonist | HIF activator | SMARCA2 conf | GAL4-VP16 Luc
CCc1ccc(C(=O)Nc2cccc(-c3nn[nH]n3)c2)s1 | 9.2 | . | / | . | . | . | .
Cc1nn(CCc2n[nH]c(=S)n2-c2cccc(Cl)c2)c(C)c1[N+](=O)[O-] | . | . | . | . | . | / | /
COc1ccc(N)c2c1C(=O)c1ccccc1C2=O | 8.3 | . | . | . | . | 15.5 | .
CCN1CCN(c2cc(C)c3cc(NC(=O)c4cc(OC)cc(OC)c4)ccc3n2)CC1 | 9.9 | . | / | . | . | 13.5 | 5.5
NC1=NC(=O)/C(=C/C=C/c2cccs2)S1 | 16 | . | / | . | . | 8.6 | 5.8
O=C(O)c1cn(C2CCCCC2)c2ccccc2c1=O | 17 | . | / | . | . | . | .
CCc1ccc(CCNC(=O)OC2CC3CC2[C@H]2CCCCN2C3)cc1 (stereo not given in full) | . | / | / | / | / | / | /
CCN(CC)C(=O)CC[C@H]1CC[C@]2(CCCN(C(=O)c3ccc4ccccc4n3)C2)O1 | . | / | / | / | / | / | /
C=CCN=C1NC(c2ccccc2C(F)(F)F)C(C(=O)OC)=C(C)N1Cc1ccc(C(F)(F)F)cc1 (stereo not given) | . | / | / | . | / | / | /
Cc1csc(NC(=O)c2nc3nccc(C)n3n2)n1 | 8.6 | . | . | . | . | . | .
COc1cccc(CC(=O)n2nc(N)c3cc4ccc(OC)cc4nc32)c1 | . | . | . | . | . | / | /
COc1ccc2[nH]c3c(c2c1)CCN[C@]31C(=O)N(Cc2cn(Cc3ccccc3)nn2)c2ccc(F)cc21 | . | / | / | / | / | / | /
CN1c2ccsc2/C(=N/Nc2ccc(F)cc2)CS1(=O)=O | 9.4 | . | . | . | . | 8.1 | 6.5
Cc1ccc(S(=O)(=O)N2CCOCC2)cc1C(=O)OCC(=O)NC1CC1 | 9.3 | . | / | . | / | . | .
Cc1ccccc1CNC(=O)C1C2C=CC3(CN(Cc4ccccc4)C(=O)C13)O2 (stereo not given) | . | / | / | / | / | / | /
O=C(N/N=C/c1ccccc1C(F)(F)F)c1ccc(O)cc1 | 8.3 | . | . | . | . | . | 9.4
CCN=C1NC(c2ccc(Cl)cc2)C(C(=O)OC)=C(C)N1Cc1cccc(C(F)(F)F)c1 (stereo not given) | . | / | / | . | / | / | /
O=C(Nc1ccc(Cl)cc1)C1C2CCC3C(CCC21)C3(Cl)Cl (stereo not given) | . | . | . | . | / | / | /
CCCCCCC[C@@H](C/C=C/CCC(=O)O)OC | . | . | / | . | / | / | /
COc1cccc(C(=O)COC(=O)c2cccs2)c1 | 9.1 | . | / | . | . | 12 | .
COC(=O)[C@]12C[C@H](CC(=O)NCCC(C)C)C(=O)N(Cc3ccc(Cl)cc3Cl)C1=C[C@H](C1CCCC1)O[C@@H]2C | . | / | / | / | / | / | /
COc1ccccc1CNC(=O)NNC(=O)CCn1nc(C)c([N+](=O)[O-])c1C | . | / | / | / | / | / | /
O=C(NCCc1ccccc1)OCc1cn(-c2cccc(Cl)c2)nn1 | . | / | / | / | / | / | /
COc1ccc(C2(CNC(=O)c3ccc(OC)c([N+](=O)[O-])c3)CCCCC2)cc1OC | . | . | . | . | . | / | /

Source: PubChem
